In all, about 210,000 compounds went through this assay and about 5,900 (2.8%) were called active. About 5% were inconclusive and are not listed. The call rests on the fitted dose curve; in most records, active means well fitted activation curve with a large enough effect; inconclusive means small, poorly fitted or top-dose-only effect; inactive means no such curve, though single readings can be large or run the other way. The list comes from a sample in which actives are over-represented; it also holds similar structures and randomly drawn compounds. A call without a number means that no potency is given here.

Our source for the Potency values is PubChem BioAssay AID1458 (National Center for Advancing Translational Sciences (NCATS), 2008).
Potency means the concentration at half of the fitted maximal effect.

This assay in a line: qHTS Assay for Enhancers of SMN2 Splice Variant Expression. Further: nearly all actives have a fitted effect of over 55% in size. The settings on record: HEK293 SMN2-luciferase splicing reporter, luminescence, 30-36 h; series mostly up to 46.1 µM. The text has this:
NIH Chemical Genomics Center [NCGC] NIH Molecular Libraries Probe Production centers Network [MLPCN] MLPCN Grant: R03 MH084179-01 Assay Submitter (PI): Elliot Androphy NCGC Assay Overview: Spinal muscular atrophy (SMA) is caused by insufficient levels of the survival motor neuron protein SMN. The SMN locus on chromosome 5q13 contains two inverted copies of SMN called SMN1 and SMN2 which are 99% identical at the amino acid level. SMN1 is a fully functional protein and SMN2 skips exon 7 90% of the time. Skipping of exon 7 produces non-functional protein product. 10% of the SMN2 protein includes exon 7 and is fully functional. In the SMA disease state, mutations in the SMN1 locus are the cause of the disease state. Because only 10% of SMN2 is of the fully functional form, it is not sufficient to overcome the deficiency produced by the loss of the SMN1 product. A therapy that either increase the amount of SMN2 product made or to increase the inclusion of exon 7 has been proposed for the treatment of SMA. We have designed an assay to identify small molecules that can increase the amount of functional SMN2 product by appending a luciferase reporter gene after the native SMN2 gene, such that inclusion of exon 7 in the expressed product places the luciferase sequence in frame, thus generating functional luciferase enzyme.
NCGC Assay Protocol Summary: This screen utilizes a luciferase reporter gene assay, combining the promoter and splicing based cassettes in tandem with the major portion of the native SMN2 cDNA, and then transfected into HEK293 cells. Compounds that increase luciferase signal presumably enhance expression of the functional SMN2 splice variant. Passaging media contained DMEM w/ glutamax (+phenol red) 10% FCS, 1x pen/strep, 200 ug/ml hygro, 1x sodium pyruvate. Assay media contained DMEM w/ glutamax (-phenol red) 10% FCS, 1x pen strep, 1x pyruvate Sequence, Parameter, Value, Description (1) Cells, […], 2000 cells/well, 1536 TC treated White solid bottom plate (2) Time, 10-12 hours, 37C 5% CO2 (3) Compound, 23 nl, MLSMR Library (4) Control Compound, 23 nL, Sodium butyrate st 4.5mM (final) conc (5) Time, 30-36 hours, 37C 5% CO2 (6) Reagent, 3 ul, One Glo (TM) from Promega (7) Time, 5-15 minutes, Room temp (8) Detector, Viewlux: luminescent read, 60 second integration, high speed 2x binning Keywords: Spinal muscular atrophy, SMA, SMN2, high throughput screening, MLSMR, MLPCN, NIH Roadmap, qHTS and NCGC
(In general: Quantitative high-throughput screening tests each substance at several concentrations.)
Take `COc1ccc(NC(=O)C2CCCN(S(=O)(=O)c3c(C)[nH]c(=O)[nH]c3=O)C2)c(OC)c1` (stereo not given): the Potency result was “inactive”. Take `COc1ccc(Cl)cc1NC(=O)CSc1nc(-c2cccs2)cc(C(F)(F)F)n1`: the Potency entry was “inactive”. Next, `COc1ccc(-c2cc(-c3ccccc3)nc3c2COc2ccc(Cl)cc2-3)cc1`: “inactive”. In the case of `O=C(O)c1ccc(NC(=O)c2cccs2)cc1`, the Potency entry is “inactive”. For `Cc1nc(SCC(=O)N2CCN(c3ccccc3)CC2)[nH]c(=O)c1C`, the Potency result is “inactive”. For `O=C(/C=C/c1ccc(Cl)cc1)Nc1ccc(S(=O)(=O)Nc2ncccn2)cc1`, the Potency entry was “inactive”.

In the case of `CCCOC(=O)Nc1ccccc1C(N)=O`, the Potency result was “inactive”. Turning to `O=C(c1ccc(C(F)(F)F)cc1)N1CCC(c2nc(-c3ccc(S(=O)(=O)N4CCCC4)cc3)no2)CC1`, the Potency result is “inactive”.

On to `CCOC(=O)c1ccc(NC(=O)C2CC(=O)NC(=Nc3ccc(C)c(C)c3)S2)cc1` (stereo not given), for which the Potency entry is “inactive”. Take `COc1ccc(-c2cc(NCc3ccc(F)cc3)n3cnnc3n2)cc1`: the Potency result is “inactive”.

As for `O=C(Cn1nc(C(F)(F)F)c2c1CCCC2)Nc1ccc(Cl)cc1`, the Potency result is “inactive”. Next, `O=C(NNC(=O)c1ccc(Cl)cc1Cl)c1cccs1`: 12.6 µM (active); `COc1ccc(C(=O)CSc2nccc(=O)[nH]2)cc1`: “inactive”; `COc1cccc(CNC(=O)c2cc(=O)[nH]c3ccc(S(=O)(=O)N4CCCCC4)cc23)c1`: “inactive”. For the molecule `CCOc1ccccc1C(=O)NC1(C(F)(F)F)NC(=O)N(CCc2ccc(OC)c(OC)c2)C1=O` (stereo not given), the Potency entry was “inactive”. Consider `Cc1ccc(-c2nc(CS(=O)(=O)CC(=O)NCc3ccccc3Cl)c(C)o2)cc1`, for which the Potency entry is “inactive”. For the molecule `CCOc1ccc(CNC(=O)c2cccc(Nc3nc4ccccc4n4nnnc34)c2)cc1OC`, the Potency entry is “inactive”.

Consider `O=C1C(C=NCC2CCCO2)=C(O)c2ccccc21` (stereo not given), for which the Potency is 11.2 µM (active). As to `COc1cccc(OCCCN2CCCCCC2)c1`, the Potency entry is “inactive”. As to `CCOC(=O)c1c(NC(=O)CSc2cn(CCNC(=O)c3cccc(C(F)(F)F)c3)c3ccccc23)sc2c1CCC2`, the Potency entry is “inactive”. `COc1ccccc1-c1nnc(NC(=O)c2ccc3ncsc3c2)o1`: the Potency was 14.1 µM (active). Next, `CCOc1ccc(-n2c(C)nc3c(cnn3-c3ccc(C)cc3)c2=O)cc1`: “inactive”.

On to `NS(=O)(=O)c1ccc(NC(=O)C(=O)Nc2ccc3nc4n(c(=O)c3c2)CCCCC4)cc1`, for which the Potency result was “inactive”.

`O=C(Nc1ccccc1)c1cccnc1Nc1ccccc1`: the Potency entry is “inactive”. Next, `Cc1cccc(OCC(=O)N(Cc2ccc(C(C)C)cc2)Cc2ccco2)c1C`: “inactive”; `Cc1cc(N2CCCC2)n2nc(C)c(-c3ccccc3)c2n1`: 11.2 µM (active); `Cc1ccc(S(=O)(=O)c2nnn3c2nc(N2CCN(c4ccccc4F)CC2)c2cc(Cl)ccc23)cc1C`: “inactive”. Turning to `O=C(C(=O)N1CCc2ccccc2C1)N1CCc2ccccc2C1`, the Potency entry was “inactive”. On to `COc1ccc(-c2csc(NC(=O)CCCc3cccs3)n2)cc1`, for which the Potency result was “inactive”. Take `Cc1ccc(NC(=O)NC(C)c2c(-n3cccc3)sc(C)c2C)c(C)c1` (stereo not given): the Potency result is “inactive”. Take `COc1ccccc1-c1ccnc2[nH]n(-c3ccccc3)c(=O)c12`: the Potency entry is “inactive”. `Cc1cccc(CSc2nnc(NC(=O)CSc3nnc(C)s3)s2)c1`: the Potency entry is “inactive”. For `CCOC(=O)CSc1nc2ccc(C)cc2[nH]1`, the Potency entry was “inactive”. Take `Nc1ccc(C(=O)NCc2ccccc2)cc1`: the Potency entry was “inactive”.

For `Cc1ccc(-n2cc3ccc([N+](=O)[O-])cc3n2)cc1`, the Potency was 1.26 µM (active). For the molecule `CCNc1nc(-c2cc3ccccc3o2)cs1`, the Potency was 3.16 µM (active). As for `CCOC(=O)c1ccccc1NC(=O)c1nn(-c2ccc(OC)c(Cl)c2)c(=O)c2c1c1ccccc1n2C`, the Potency entry was “inactive”. Next, `COc1ccc(-n2ncc3c(N4CCCc5ccccc54)ncnc32)cc1`: “inactive”; `c1ccc(-c2[nH]ncc2-c2nc3ccccc3[nH]2)cc1`: “inactive”; `CCC(=O)N1CCc2cc(S(=O)(=O)CCC(=O)N3CCN(c4ccccc4F)CC3)ccc21`: “inactive”.

As to `CC(=O)Nc1cccc(-c2csc(Nc3cccc(C)n3)n2)c1`, the Potency is 10 µM (active).

Regarding `Cc1cccc(N2CCN(C3=C(c4ccccc4)C(=O)c4ccccc43)CC2)c1C`, the Potency result is “inactive”. Next, `Cc1ccccc1NC(=O)NNC(=O)OC(C)(C)C`: “inactive”. For the molecule `COc1ccc(OCC(=O)NNC(=O)c2cccc(C)c2)cc1`, the Potency result was “inactive”. Turning to `CCOC(=O)c1cccc(NC(=O)C(Cc2ccccc2)NS(=O)(=O)c2cccc3nsnc23)c1` (stereo not given), the Potency result was “inactive”. Regarding `Cc1ccc(Cc2nc(-c3cccc(C)c3)no2)cc1`, the Potency is 11.2 µM (active).

Turning to `Cc1cccc2c1N(CCOc1ccccc1)C(=O)C2=O`, the Potency entry is “inactive”. In the case of `COc1ccc(C2(Nc3cccc(F)c3)C(=O)c3ccccc3C2=O)cc1`, the Potency result was “inactive”. On to `CC1CCCN(c2ccc(C(=O)NCCc3ccccc3)cn2)C1` (stereo not given), for which the Potency is 11.2 µM (active). Consider `Cc1ccc(Cn2ccc(NC(=O)c3cc(C(C)C)on3)n2)cc1`, for which the Potency entry was “inactive”.
